Inconclusive results are not listed. A call without a number means that no potency is given here. Active and inactive are the calls of the source. Calls come from the whole dose curve; as a rule, active = well fitted inhibition curve with a large enough effect; inconclusive = small, poorly fitted or top-dose-only effect; inactive = no such curve, though single readings can be large or run the other way.

This assay in a line: Primary qHTS for inhibitors of nuclear receptor binding SET domain protein 2 (NSD2) in an RCH-ACV wild type WT cells (2C) (AID 1645877). Note: nearly all actives have a fitted effect of over 70% in size. Conditions: RCH-ACV (leukaemia line) NSD2 WT (2C) viability, CellTiter-Glo, 72 h; series mostly up to 44.9 µM. From the text: Assay Provider: Jonathan D. Licht, MD
University of Florida College of Medicine, Gainesville, FL
Mutations in epigenetic regulators are common in relapsed pediatric acute lymphoblastic leukemia (ALL). Here, we uncovered the mechanism underlying the relapse of ALL driven by an activating mutation of the NSD2 histone methyltransferase (p.E1099K). […] Correction of this mutation restored glucocorticoid sensitivity. The transcriptional response to glucocorticoids was blocked in NSD2 mutant cells due to depressed glucocorticoid receptor (GR) levels and the failure of glucocorticoids to autoactivate GR expression. […] Pre-treatment of NSD2 p.E1099K cell lines and PDX samples with PRC2 inhibitors reversed glucocorticoid resistance in vitro and in vivo.
High-throughput drug screening of isogenic RCH-ACV cell lines was performed at the National Center for Advancing Translational Science (NCATS), National Institutes of Health as previously described (1). Briefly, isogenic RCH-ACV NSD2 p.E1099K mutant (9B) and WT cells (2C) were plated at 500 cells/well in a 1536-well plate with a 72-hour incubation with compounds prior to addition of CellTiter-Glo to assess cell viability. NCATS libraries screened include: NPC, MIPE 5.0, Kinase and NPACT. To determine compound activity in the qHTS assay, the concentration-response data for each sample was plotted and modeled by a four-parameter logistic fit yielding IC50 and efficacy (maximal response) values. The area under the curve (AUC) of the dose-response curve ensures both efficacy (magnitude of cell killing) and potency (concentration that elicits cell killing) are accounted for in the analysis of activity.
1. Tobie D Lee, Olivia W Lee, Kyle R Brimacombe, Lu Chen, Rajarshi Guha, Sabrina Lusvarghi, Bethilehem G Tebase, Carleen Klumpp-Thomas, Robert W Robey, Suresh V Ambudkar, Min Shen, Michael M Gottesman, Matthew D Hall. A High-Throughput Screen of a Library of Therapeutics Identifies Cytotoxic Substrates of P-glycoprotein. Mol Pharmacol. 2019, Nov;96(5):629-640.
Take `CN1CCc2cccc3c2[C@H]1Cc1ccc(O)c(O)c1-3`: the Potency is 7.5 µM (active).

`CCC(C(=O)OCCOCCN(CC)CC)c1ccccc1` (stereo not given): the Potency result is “inactive”. Regarding `CCN[C@@H]1C[C@H](N)[C@@H](OC2OC(CN)=CCC2N)[C@H](O)[C@H]1O[C@H]1OC[C@](C)(O)[C@H](NC)[C@H]1O` (stereo not given in full), the activity change, negative = cell killing was 2.3% [at 0.588 µM] (inactive). Regarding `CCCCCCCCCCC[C@@H](C[C@@H]1OC(=O)[C@H]1CCCCCC)OC(=O)[C@H](CC(C)C)NC=O`, the Potency entry was “inactive”. With `COc1ccc(CN(CCN(C)C)c2ncccn2)cc1`, the Potency entry was “inactive”. On to `COc1ccc(C(=O)c2ccccc2O)c(O)c1`, for which the Potency result is “inactive”. For the compound `Clc1cccc(C(c2ccc3nc[nH]c3c2)n2ccnc2)c1` (stereo not given), the Potency entry was “inactive”. The same measure, in the same setting: as for `COc1ccc2c(c1)c1c3n2CCN(C)C3=NCC1`, the entry is “inactive”; as for `O=C(O)CCc1nc2ccccc2[nH]1`, “inactive”; as for `C[C@@H](O)[C@H]1C(=O)N2C(C(=O)O)=C(S[C@@H]3CN[C@H](CNS(N)(=O)=O)C3)[C@H](C)[C@H]12`, “inactive”. Take `Oc1ccc(Cl)cc1Cc1cc(Cl)ccc1O`: the Potency is 18.8 µM (active). In the case of `Cc1cc(NS(=O)(=O)c2ccc(N)cc2)nc(C)n1`, the Potency entry is “inactive”. For the compound `C[N+]12CCC(CC1)C(OC(=O)C(O)(c1ccccc1)c1ccccc1)C2` (stereo not given), the Potency result is “inactive”. `NS(=O)(=O)c1ccc(Cl)c(S(N)(=O)=O)c1`: the Potency entry was “inactive”. With `COc1ccc(C(Cl)=C(c2ccc(OC)cc2)c2ccc(OC)cc2)cc1`, the Potency result was “inactive”.

Take `COc1cc(C(=O)NCc2ccc(OCCN(C)C)cc2)cc(OC)c1OC`: the Potency result is “inactive”. Same read-out and setting: as for `CCN(CC)CCOC(=O)C1(c2ccccc2)CCCC1`, the entry is “inactive”; as for `O=C(Nc1ccc([N+](=O)[O-])cc1)Nc1ccc([N+](=O)[O-])cc1`, “inactive”. Same read-out and setting: as for `CCO[C@@H]1O[C@H](C(COCc2ccccc2)OCc2ccccc2)[C@H](OCc2ccccc2)[C@H]1O` (stereo not given in full), the figure is 21.1 µM (active); as for `CC(=O)Nc1ccc(CC(=O)O)cc1`, “inactive”; as for `CCOc1ccc(NC(C)=O)cc1`, “inactive”.

As for `C[C@@]12C(=O)OC(=O)[C@]1(C)C1CCC2O1`, the Potency was 2.66 µM (active). For `CN(Cc1ccc(C(C)(C)C)cc1)Cc1cccc2ccccc12`, the Potency entry was “inactive”.

Turning to `Cc1ccc2c(Br)cc(Br)c(O)c2n1`, the Potency was 2.37 µM (active). As for `C[C@H]1O[C@@H](O[C@H]2CC[C@@]3(C)[C@H](CC[C@@H]4[C@@H]3C[C@@H](O)[C@]3(C)[C@@H](C5=CC(=O)OC5)CC[C@]43O)C2)C[C@H](O)[C@@H]1O[C@H]1C[C@H](O)[C@H](O[C@H]2C[C@H](O)[C@H](O[C@@H]3O[C@H](CO)[C@@H](O)[C@H](O)[C@H]3O)[C@@H](C)O2)[C@@H](C)O1`, the Potency was 0.0944 µM (active). For `O=S(=O)(O)c1ccc(O)cc1`, the Potency result is “inactive”. For the compound `CCCCCCCCCCCCSCCOCCO`, the Potency result was “inactive”. Take `CCCCCCCCOc1ccc(C(=O)c2ccccc2)c(O)c1`: the Potency entry is “inactive”. The same measure, in the same setting: as for `CC[C@]12CCCN3CCc4c(n(c5ccccc45)C(=O)C1)[C@@H]32`, the figure is 5.96 µM (active); as for `O=C1C(=O)c2ccccc2C(O)=C1C1CCC(c2ccc(Cl)cc2)CC1` (stereo not given), “inactive”.

`Cc1c[nH]c2ccccc12`: the Potency entry was “inactive”.

Turning to `CC(=O)O[C@H]1C[C@@H]2CC[C@@H]3[C@H](CC[C@@]4(C)[C@H]3C[C@H]([N+]3(C)CCCCC3)[C@@H]4OC(C)=O)[C@@]2(C)C[C@@H]1N1CCCCC1`, the Potency entry is “inactive”.

Take `CCN1CCN(C(=O)N[C@@H](C(=O)N[C@@H]2C(=O)N3C(C(=O)O)=C(CSc4nnnn4C)CS[C@H]23)c2ccc(O)cc2)C(=O)C1=O`: the Potency entry was “inactive”. On the same count and under the same terms, as for `CCCCCN=C(N)N/N=C/c1c[nH]c2ccc(OC)cc12`, the figure is 4.73 µM (active). Same read-out and setting: as for `Nc1ccc(S(=O)(=O)Nc2cnc3ccccc3n2)cc1`, the entry is “inactive”; as for `CNCCc1ccccn1`, “inactive”. In the case of `Cc1ncc(CO)c(C=O)c1O`, the Potency result is “inactive”. Take `Cn1c(=O)c2[nH]c(Br)nc2n(C)c1=O`: the Potency entry is “inactive”.

For the compound `NC(N)=NN=C(/C=C/c1ccc([N+](=O)[O-])o1)/C=C/c1ccc([N+](=O)[O-])o1`, the Potency is 0.531 µM (active). Regarding `Oc1c(Cl)cc(Cl)c(Cl)c1Cc1c(O)c(Cl)cc(Cl)c1Cl`, the Potency was 5.96 µM (active).

(Values after PubChem BioAssay (NCATS).)
